Test results: PubChem BioAssay (EPA / NIEHS)
Results filed as inconclusive are left out. Active and inactive are the calls of the source. The calls were made as follows: active = hit-call score of the fitted dose curve at least 0.9, where 1 is the maximum; inconclusive = response in the unintended direction; inactive = score below 0.9.

Read-out: xenobiotic metabolism (CYP2C9), CYP2C9 (gene 1559)
Assay: CLD_CYP2C9_6hr: CellzDirect (CLD) Gene Expression Assay for xenobiotic metabolism (CYP2C9) at 6 hours (AID 2283664)
Experimental: CLD_6hr is a cell-based, multiplexed-readout assay that uses hepatocyte, a human liver primary cell, with measurements taken at 6 hours after chemical dosing in a 96-well plate.CLD_CYP2C9_6hr is one of 16 assay component(s) measured or calculated from the CLD_6hr assay. It is designed to make measurements of mRNA induction, a form of inducible reporter, as detected with chemiluminescence signals by Quantitative Nuclease Protection Assay (qNPA) technology.Data from the assay component CLD_CYP2C9_6hr was analyzed at the endpoint, CLD_CYP2C9_6hr, in the positive analysis fitting direction relative to DMSO as the negative control and baseline of activity. Using a type of inducible reporter, gain-of-signal activity can be used to understand changes in the reporter gene as they relate to the gene CYP2C9. Furthermore, this assay endpoint can be referred to as a primary readout. To generalize the intended target to other relatable targets, this assay endpoint is annotated to the cyp intended target family, where subfamily is xenobiotic metabolism.
Human hepatocyte cultures were treated daily for two consecutive days with fresh dosing solutions containing appropriate concentrations of the 320 ToxCast chemicals (chemical identities were blinded to CellzDirect and other ToxCast collaborators), vehicle control (0.2% DMSO), and positive control inducers as summarized in Table 1. Due to the large number of treatment groups and chemicals examined, the ToxCast chemicals were divided into two groups (spanning two independent cultures of hepatocytes from separate donor preparations (Hu778: ToxCast plates 1 and 2; Hu776: ToxCast plates 3 and 4). Each preparation of human hepatocyte cultures was treated with respective vehicle control, medium only control, set of six positive controls/reference chemicals for the five hepatic receptor pathways, and a subset of eight of the ToxCast chemicals (indoxacarb, pyrithiobac-sodium, norflurazon, cyhalofop-butyl, methomyl, thiram, acetochlor, and propiconazole). These replicate data, coupled with internal replicates designed within the blinded ToxCast chemical library, provided additional data to evaluate interindividual differences between hepatocyte preparations and their potential impact on chemical profiles.Cell morphology and integrity were evaluated using phase-contrast microscopy as an indicator of hepatocyte cell health (Tyson & Green, 1987). Cultures for each treatment group (i.e., media, vehicle [0.2% DMSO], positive control inducers [multiple concentrations], and the ToxCast chemicals [multiple concentrations]) were observed and cell morphology was assessed relative to vehicle control cultures at each harvest time point (0, 6, 24, or 48 h). […] Images were evaluated at the conclusion of the study to assess changes in cell integrity and account for the effects of chemical exposure on uncharacteristic changes in concentration-dependent gene expression profiles. The results from these determinations of apparent cytotoxicity were annotated (yes/no) alongside the corresponding qNPA data for reference.At the conclusion of each treatment period, hepatocyte cultures (96-well) were washed with 1 volume of HBSS, lysed by addition of 25 ul ArrayPlate lysis buffer (HTG, Tucson, AZ), and 70 ul/well of Denaturation Oil, denatured by incubation at 95C for 10 min, and frozen at approximately -70C until analysis by nuclease protection assay (qNPA) (Roberts et al., 2007). For qNPA analysis, cell lysates were thawed at 50C for approximately 30 min, qNPA probes were added, and samples were incubated at 95C for 10 min to begin the detection process by denaturing the target RNA, dissociating the duplexes and secondary structure hybridization. At the conclusion of the hybridization period, S1 nuclease reagent was added to each sample to digest all nonprotected nucleotides at 50C for 60-90 min. […]

| Compound | outcome |
| --- | --- |
| C=C(C)[C@H]1Cc2c(ccc3c2O[C@@H]2COc4cc(OC)c(OC)cc4[C@@H]2C3=O)O1 | inactive |
| O=C(O)c1cc(Oc2ccc(C(F)(F)F)cc2Cl)ccc1[N+](=O)[O-] | inactive |
| COP(=O)(OC)SCn1c(=O)oc2cc(Cl)cnc21 | inactive |
| O=[N+]([O-])c1cc(C(F)(F)F)c(Cl)c([N+](=O)[O-])c1Nc1ncc(C(F)(F)F)cc1Cl | inactive |
| CCOC(=O)COc1cc(-c2nn(C)c(OC(F)F)c2Cl)c(F)cc1Cl | inactive |
| COc1cccc(C(=O)NN(C(=O)c2cc(C)cc(C)c2)C(C)(C)C)c1C | inactive |
| CSc1nnc(C(C)(C)C)c(=O)n1N | inactive |
| CCCCOC(=O)c1ccccc1C(=O)O | inactive |
| CCCSP(=O)(OCC)SCCC | inactive |
| CSC1=N[C@@](C)(c2ccccc2)C(=O)N1Nc1ccccc1 | inactive |
| CCc1cccc(CC)c1N(COC)C(=O)CCl | inactive |
| Nc1c(Cl)cc([N+](=O)[O-])cc1Cl | inactive |
| CN1COCN(Cc2cnc(Cl)s2)C1=N[N+](=O)[O-] | inactive |
| CCNc1nc(Cl)nc(NC(C)(C)C#N)n1 | inactive |
| COP(=O)(NC(C)=O)SC (stereo not drawn) | inactive |
| CCOP(=S)(OCC)OC(Cl)C(Cl)(Cl)Cl (stereo not drawn) | inactive |
| O=c1ccc(=O)[nH][nH]1 | inactive |

| Compound | outcome |
| --- | --- |
| CC(C1CC1)C(O)(Cn1cncn1)c1ccc(Cl)cc1 (stereo not drawn) | inactive |
| CCCCSP(=O)(SCCCC)SCCCC | inactive |
| CC(C)=CC1C(C(=O)OCN2C(=O)C3=C(CCCC3)C2=O)C1(C)C (stereo not drawn) | inactive |
| CC(C)N(C(=O)SCC(Cl)=C(Cl)Cl)C(C)C | inactive |
| CON=C(C(=O)OC)c1ccccc1CON=C(C)c1cccc(C(F)(F)F)c1 | inactive |
| CSc1nc(NC(C)C)nc(NC(C)C)n1 | inactive |
| COc1cc(OC)nc(Sc2cccc(Cl)c2C(=O)O)n1 | inactive |
| CNC(=O)ON=C(SC)C(=O)N(C)C | inactive |
| CC(=NC#N)N(C)Cc1ccc(Cl)nc1 | inactive |
| CC[C@H](C)[C@H]1O[C@]2(C=C[C@@H]1C)C[C@@H]1C[C@@H](C/C=C(\C)[C@@H](O[C@H]3C[C@H](OC)[C@@H](O[C@H]4C[C@H](OC)[C@@H](NC)[C@H](C)O4)[C@H](C)O3)[C@@H](C)/C=C/C=C3\CO[C@@H]4[C@H](O)C(C)=C[C@@H](C(=O)O1)[C@]34O)O2 | inactive |
| CCOP(=O)(OCC)Oc1cc(C)nc(C(C)C)n1 | inactive |
| CCOP(=S)(OCC)Oc1ccc2c(C)c(Cl)c(=O)oc2c1 | inactive |
| Nc1nc(N)nc(NC2CC2)n1 | inactive |
| N#CSCSC#N | inactive |
| CCC(CC)Nc1c([N+](=O)[O-])cc(C)c(C)c1[N+](=O)[O-] | inactive |
| Cc1ccn2nc(S(=O)(=O)Nc3c(F)cccc3F)nc2n1 | inactive |
